An excerpt weighted towards active compounds, which were near 9.8% of everything screened.
HPGD inh: HPGD (human) dehydrogenase inhibition. P15428. Potency, µM, without a hit: at the top dose activity change, negative = inhibition, most hits filed as inhibitors. purified HPGD, NADH fluorescence kinetic, PGE2 substrate. actives 4.3% (n = 150,000); also: potency is read from the fitted curve at half-maximal effect; % is scaled to controls: 0 for no effect and ±100 for the full control effect
Target sequence (P15428 whole entry, looked up): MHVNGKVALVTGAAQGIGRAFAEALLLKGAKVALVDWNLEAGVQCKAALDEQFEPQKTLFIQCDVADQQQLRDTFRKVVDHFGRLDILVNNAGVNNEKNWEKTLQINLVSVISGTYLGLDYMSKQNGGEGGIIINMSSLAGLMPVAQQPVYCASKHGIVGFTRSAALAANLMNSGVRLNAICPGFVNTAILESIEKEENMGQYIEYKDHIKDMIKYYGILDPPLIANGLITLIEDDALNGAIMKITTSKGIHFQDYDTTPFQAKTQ
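NADH formation kinetics: reaction with 30 uM PGE2 and 1 mM NAD+ (final), 20 nM enzyme, Tris-HCl pH 8 with Tween 20, after 15 min compound preincubation at room temperature. Fluorescence change, last versus first of five reads.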
CBFb RUNX1 block: CBF-beta/RUNX1 interaction disruption. Q01196+Q13951. AlphaScreen CBFb-His/RUNX1-biotin binding, biochemical. Potency, µM (top dose mostly 59.8 µM), for the others: top-dose activity, negative = inhibition, hits mostly inhibitors. 230,000 tested, under 10 active; active = well fitted curve in the direction sought with a large enough effect; inconclusive = small, poorly fitted or top-dose-only effect, or another doubt; inactive = no such curve, though single readings can be large; an effect the other way counts as inactive or inconclusive; also: % of control where 0% means no effect
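Proteins preincubated together for 20 min at RT before compound addition; 15 min later, nickel and streptavidin beads were added and left 90 min prior to AlphaScreen measurement.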
HTT aggregate: mutant huntingtin aggregation inhibition | PC12 HttQ103-GFP aggregates, Acumen cytometry, 40 h | Potency, µM (top dose mostly 46.1 µM), without a hit: top-dose activity change, negative = inhibition, most hits filed as inhibitors | actives 1.1% (n = 220,000); active = well fitted curve in the direction sought with a large enough effect; inconclusive = small, poorly fitted or top-dose-only effect, or another doubt; inactive = no such curve, though single readings can be large; an effect the other way counts as inactive or inconclusive; also: potency is read from the fitted curve at half-maximal effect; % is scaled to controls: 0 for no effect and ±100 for the full control effect; nearly all actives have a fitted effect of over 60% in size
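Huntingtin Q103 exon 1–GFP aggregates in induced PC12 cells (100 nM tebufenozide) were quantified by cytometry from lysates, with compounds dosed in titration.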
ALDH1A1 block: ALDH1A1 (human) enzyme inhibition; Purified ALDH1A1, NADH fluorescence, propionaldehyde substrate; Potency, µM (doses to about 75.3 µM), for inactives: top-dose activity, negative = inhibition, hits mostly inhibitors; actives 7.3% (n = 220,000);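 also: potency is read from the fitted curve at half-maximal effect; plate controls were no enzyme wells and a reference inhibitor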
HTT ATP protect: Huntington cell model cytoprotection by ATP luminescence; Potency, µM (top dose mostly 56.4 µM), without a hit: cytoprotection (ATP increase), usual class: activators; PC12 HTT-Q103 induced, cytoprotection, ATP luminescence, 40 h; actives 0.14% (n = 230,000); active = well fitted curve in the direction sought with a large enough effect; inconclusive = small, poorly fitted or top-dose-only effect, or another doubt; inactive = no such curve, though single readings can be large; an effect the other way counts as inactive or inconclusive; also: potency is read from the fitted curve at half-maximal effect; % of control where 0% means no effect; nearly all actives have a fitted effect of over 45% in size
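PC12 cells with ecdysone-inducible HTT exon 1 Q103-GFP, induced with 100 nM tebufenozide and co-treated with library compounds in a dose series (1536-well, 1500 cells/well). Cytoprotection read as ATP content by ATPlite luminescence.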
KDM4E inh: JMJD2E (human) inhibition; JMJD2E catalytic domain, FDH-coupled NADH fluorescence (FDH is formaldehyde dehydrogenase); AID 2147; B2RXH2; actives 1.6% (n = 230,000); Potency, µM (series often up to 57.1 µM), inactives show top-dose activity change, negative = inhibition, usual class: inhibitors;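 also: potency is read from the fitted curve at half-maximal effect; 0% = wells with enzyme and -100% = buffer wells without enzyme; nearly all actives have a fitted effect of over 50% in size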
* = called active by the depositor; ? = inconclusive; · = no result shown; ! = not confirmed by another sample; [ ] = remark or other dose. Unless noted, calls follow the shape of the dose curve; as a rule, active = well fitted inhibition curve with a large enough effect (not every such curve was filed as active); inconclusive = small, poorly fitted or top-dose-only effect, or another doubt; inactive = no such curve, though single readings can be large or run the other way.

SMILES	HPGD inh	CBFb RUNX1 block	HTT aggregate	ALDH1A1 block	HTT ATP protect	KDM4E inh
N#CC1=C2SCN(c3ccccc3)CN2C(=O)CC1c1cccs1 (configuration not stated)	7.1µM*	?	13%	3.2µM*	-7%	16µM*
C1CCC(C(CC2CCCCN2)C2CCCCC2)CC1 (configuration not stated)	-2%	8%	25µM*!	-2%	-99%	-9%
COc1ccccc1N1C(=O)CSC1=NC(=O)c1ccccc1	·	13%	5%[9.22 µM]	-2%	14%[10 µM]	6%
COc1ccc(OC)c(NC(=O)C2COc3ccccc3O2)c1 (configuration not stated)	-14%	4%	-3%	?	-7%	-7%
O=[n+]1cc(-c2ccc(Br)cc2)n([O-])c2c1CCC2	-4%	-4%	3%	5%	26%[0.074 µM]	-1%
CCn1cc(C(=O)NCc2ccccn2)c(=O)c2cc(S(=O)(=O)N3CCCCC3)ccc21	?	-10%	10%	11µM*	-1%[10 µM]	3%
OC(c1ccc(Cl)cc1)c1nnc(-c2ccccc2)o1 (configuration not stated)	18µM*	-2%	-23%	0%	0%	-2%
O=C(NCc1cccs1)c1ccc(Cl)c(S(=O)(=O)N2CCCC2)c1	·	4%	-3%	6%	·	?
C(CCc1nnc2c(n1)CCCC2)Cc1nnc2c(n1)CCCC2	-2%	·	·	12%[13.5 µM]	-3%[10 µM]	·
COC(=O)c1ccc2nc(Nc3nc4c(F)cc(F)cc4s3)sc2c1	?	-5%	6.3µM*	?	·	0%
O=C(CN1CCN(c2ccccc2)CC1)Nc1cccc([N+](=O)[O-])c1	·	6%	14%	3%	19%[10 µM]	0%
CC(C)CCn1c(-c2nonc2N)nc2ccccc21	-12%	13%	11µM*	-8%	-3%[10 µM]	3%
CCOc1ccc(C(=O)NC(=S)Nc2ccccc2N2CCCCC2)cc1[N+](=O)[O-]	-19%	7%	-6%	?	12%[10 µM]	-10%
CCOc1ccc(C2NC(=O)c3ccccc3O2)cc1 (configuration not stated)	-14%	-1%	-7%	22µM*	-4%	?
COc1ccc(CCNC(=O)c2ccc(C)s2)cc1OC	·	4%	-7%[9.22 µM]	-7%	-26%[1.9 µM]	-8%
COc1ccc(-c2c(N)nnc3c2[nH]c2ccccc23)cc1OC	·	4%	-14%	-7%	-1%	2%
COc1ccccc1NC(=O)N1CCN(c2cc(-c3ccccc3)nc3ncnn23)CC1	-8%	1%	10µM*	-5%	?	-1%
Cn1cc(C=C2C(=O)CC(C)(C)CC2=O)c2ccccc21	-10%	3%	0.025µM*	1.3µM*	·	-7%
CC(=O)c1c(C)[nH]c(C(=O)OCC(=O)c2c(N)n(C)c(=O)n(C)c2=O)c1C	·	5%	13%	2%	-7%	5%
Cc1ccccc1-c1oc(C)c(C)[n+]1[O-]	·	7%	6%	1%	-31%	-1%
CCOC(=O)C1=C(C)NC2=C(C(=O)CCC2)C1c1ccc(N(C)C)cc1 (configuration not stated)	-1%	1%	-21%	28µM*	2%	?
CN(C)C(=S)NC(=O)C12CC3(C)CC(C)(CC(C)(C3)C1)C2	·	5%	-3%[9.22 µM]	·	-1%[10 µM]	-6%
Cc1[nH]n(-c2ccc([N+](=O)[O-])cc2)c(=O)c1C=NCCN1CCN(C(=O)C(C)C)CC1	·	-1%	-7%	?	-94%	-7%
COc1cc([N+](=O)[O-])cc(/C=N/NC(=O)c2cc(-c3ccccc3)nc3ccccc23)c1O	·	-6%	-17%[9.22 µM]	·	-24%[10 µM]	22µM*
COc1cc(NC(=O)c2cc(C(C)C)on2)c(OC)cc1Cl	?	4%	-11%	7.9µM*	-7%	?
CNC(=O)CSc1cnc2ccccc2n1	·	4%	17%	6%	?	-8%
Cc1ccc(OCC(=O)NCc2ccco2)cc1C	20µM*	5%	14%	?	-16%	-7%

From PubChem
